This note sets out measurements from PubChem BioAssay (Tox21).

Results filed as inconclusive are left out. A structure can be active in one record and inactive in another. Active and inactive are the calls of the source. Unless noted, calls follow the shape of the dose curve; as a rule, active = well fitted curve in the direction sought with a large enough effect in the repeat runs; inconclusive = weak or mixed curves; inactive = no such curve, though single readings can be large; an effect the other way counts as inactive or inconclusive.

The nature of test [1]: qHTS assay to identify small molecule antagonists of the estrogen related receptor (ERR) signaling pathway from Tox21 library - cell viability counter screen (AID 1224834). Also: nearly all actives have a fitted effect of over 30% in size. An outline of the steps: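 Fluorescence from CellTiter-Fluor gives the viability read-out, taken 30 min after reagent addition. Before that, ERR cells seeded 6 h earlier were incubated with compounds for 17.5 h at 37 C.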
Background: qHTS replaces the single test concentration by a dilution series.

The target in test [2] is Luciferin 4-monooxygenase (Photinus pyralis) (UniProt P08659). The test is described as follows: qHTS assay to identify small molecule inhibitors of firefly luciferase (AID 1224835). Also: nearly all actives have a fitted effect of over 25% in size. Also: potency is read from the fitted curve at half-maximal effect. An outline of the steps: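 Inhibition of purified Photinus luciferase is measured by luminescence. Substrate levels (D-luciferin, ATP) sit at their KM values. Each compound is tested in a concentration series.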

Test [3] in a line: qHTS assay to identify small molecule agonists of the constitutive androstane receptor (CAR) signaling pathway - cell viability counter screen (AID 1224836). Also: series mostly up to about 92 µM; nearly all actives have a fitted effect of over 45% in size. The method, boiled down:
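Compound titrations (15 concentrations) went onto HepG2-CYP2B6-hCAR cells 4 h after seeding, alongside PK11195 at a final 0.75 uM; a 23 h, 37 C/5% CO2 incubation preceded CellTiter-Fluor viability measurement.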

Test [4] in a line: qHTS assay to identify small molecule antagonists of the constitutive androstane receptor (CAR) signaling pathway - cell viability counter screen (AID 1224837). Also: series mostly up to about 92 µM; nearly all actives have a fitted effect of over 45% in size. The method, boiled down: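 HepG2-CYP2B6-hCAR cells, 2500/well, 4 hr pre-incubation; compound titration, 15 conc.; CITCO 50 nM final; 23 hr, 37 C/5% CO2; CellTiter-Fluor, fluorescence intensity.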
Test [5] concerns the target Nuclear receptor subfamily 1 group I member 3 (Homo sapiens) (UniProt Q14994). As to the kind of experiment: qHTS assay to identify small molecule agonists of the constitutive androstane receptor (CAR) signaling pathway (AID 1224839).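 Also: HepG2 cells stably carrying human CAR and a CYP2B6 luciferase reporter; series mostly up to about 92 µM; nearly all actives have a fitted effect of over 15% in size.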 The method, boiled down:
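In this screen, CAR-driven CYP2B6 promoter activity is measured by luminescence in HepG2-CYP2B6-hCAR cells after 24 h with test compounds and 0.75 uM PK11195 (final concentration).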

The nature of test [6]: qHTS assay to identify small molecule antagonists of the estrogen related receptor signaling pathway with the pleiotropic PPARgamma coactivator (PGC) from Tox21 10K library - cell viability counter screen (AID 1224840; active = well fitted cell-killing curve with a large enough effect in the repeat runs, not every such curve was filed as active; also: nearly all actives have a fitted effect of over 40% in size). The method, boiled down:
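PGC/ERR cells, 2,000/well; 6 h pre-incubation 37 C/5% CO2; cpd in DMSO via pin tool; 17.5 h 37 C; CellTiter-Fluor, 30 min; fluorescence.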

Test [7] in a line: qHTS assay to identify small molecule antagonists of the estrogen related receptor signaling pathway with the pleiotropic PPARgamma coactivator (PGC) from Tox21 10K library (AID 1224841; call rule not given here; also: actives are mostly falling curves and most rising ones were filed inactive; nearly all actives have a fitted effect of over 50% in size; also: potency is read from the fitted curve at half-maximal effect). The method, boiled down: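 PGC/ERR cell line, 2,000 cells/well; 6 h pre-incubation 37 C/5% CO2; compounds (DMSO) pinned in; 18 h, 37 C; One-Glo, 30 min RT; luminescence.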
Test [8] can be described thus: qHTS assay to identify small molecule agonists of the estrogen related receptor signaling pathway with the pleiotropic PPARgamma coactivator (PGC) from Tox21 10K library (AID 1224842). Also: nearly all actives have a fitted effect of over 15% in size. The method, boiled down: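 Luminescence from One-Glo (30 min, room temperature) measured after PGC/ERR cells had 18 h at 37 C with pinned compound (23 nL in DMSO). Cells had been seeded at 2,000 per well and pre-incubated 6 h.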

Test [9] has as its target Nuclear receptor subfamily 1 group I member 3 (Homo sapiens) (UniProt Q14994). The test is described as follows: qHTS assay to identify small molecule antagonists of the constitutive androstane receptor (CAR) signaling pathway (AID 1224838).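 Also: HepG2 cells stably expressing hCAR with CYP2B6 luciferase reporter stimulated by CITCO; nearly all actives have a fitted effect of over 40% in size.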 An outline of the steps:
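HepG2-CYP2B6-hCAR cells; 4 h pre-incubation; cpd (15 conc) + CITCO 50 nM final; 24 h, 37 C/5% CO2; ONE-Glo, luminescence.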

A short description of test [10]: qHTS assay to identify small molecule agonists of the estrogen related receptor signaling pathway with the pleiotropic PPARgamma coactivator (PGC) (AID 1224823). An outline of the steps:
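PGC/ERR reporter cells seeded 6 h, then exposed to compounds (23 nL in DMSO) for 18 h at 37 C. One-Glo luciferase luminescence read after 30 min at room temperature.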

Sequence of Nuclear receptor subfamily 1 group I member 3 (Homo sapiens) (Q14994 whole entry, looked up): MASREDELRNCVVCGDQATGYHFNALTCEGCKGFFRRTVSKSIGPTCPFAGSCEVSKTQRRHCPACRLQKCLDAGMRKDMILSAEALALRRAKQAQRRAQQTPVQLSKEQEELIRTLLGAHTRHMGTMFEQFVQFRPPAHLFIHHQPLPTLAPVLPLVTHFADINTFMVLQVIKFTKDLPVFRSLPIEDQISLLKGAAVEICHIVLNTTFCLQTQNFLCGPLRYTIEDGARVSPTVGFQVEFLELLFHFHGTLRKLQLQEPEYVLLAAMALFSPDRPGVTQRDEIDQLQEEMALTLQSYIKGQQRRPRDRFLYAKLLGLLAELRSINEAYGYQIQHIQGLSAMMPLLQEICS
Sequence of Luciferin 4-monooxygenase (Photinus pyralis) (P08659 whole entry, looked up): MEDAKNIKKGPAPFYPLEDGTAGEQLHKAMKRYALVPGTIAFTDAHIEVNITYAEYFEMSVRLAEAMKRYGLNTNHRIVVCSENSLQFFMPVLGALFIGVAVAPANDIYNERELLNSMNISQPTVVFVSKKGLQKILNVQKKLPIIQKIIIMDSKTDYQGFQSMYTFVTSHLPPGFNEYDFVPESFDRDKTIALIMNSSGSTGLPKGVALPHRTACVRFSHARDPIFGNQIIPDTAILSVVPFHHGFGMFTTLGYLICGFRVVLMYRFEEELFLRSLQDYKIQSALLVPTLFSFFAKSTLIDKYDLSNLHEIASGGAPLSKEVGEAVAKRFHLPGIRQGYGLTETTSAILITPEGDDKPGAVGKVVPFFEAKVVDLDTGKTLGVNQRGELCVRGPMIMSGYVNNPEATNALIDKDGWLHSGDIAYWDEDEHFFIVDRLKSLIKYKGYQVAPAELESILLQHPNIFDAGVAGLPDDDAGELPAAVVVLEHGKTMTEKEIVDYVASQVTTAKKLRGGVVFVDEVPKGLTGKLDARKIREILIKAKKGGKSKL

As for `COc1ccc(OC)cc1`, the Potency result in test [1], in test [2], in test [3], in test [4], in test [5] and in test [6] was “inactive” throughout. For the same compound, in test [7], the Potency entry is “inactive”. In addition, in test [8], the compound was classed as inactive.

For `N#Cc1ccccc1`, the Potency result in test [1], in test [2], in test [3], in [4], in test [6] and in test [7] was “inactive” in each case. Further, the result in test [9] and in test [8] was inactive.

In the case of `C=CC[N+](C)(C)CC=C`, the Potency result in test [1], in test [2], in test [3], in test [4] and in [6] was “inactive” each time.

As for `CCCCCC(=O)O`, the Potency result in test [1], in [2], in [3], in [4] and in test [6] was “inactive” each time. For the same compound, in test [7], the Potency is 54.5 µM (active) and inactive. In addition, the result in test [8] was inactive.

Take `CC(=O)OC1CC(C)OC(C)O1` (stereo unspecified): the Potency entry in [1], in test [2], in [3], in test [4], in test [5] and in test [6] was “inactive” in each case. For the same compound, in [7], the Potency entry is “inactive”. The outcome in test [8] was inactive.

`CC(C)(Oc1ccc(CCNC(=O)c2ccc(Cl)cc2)cc1)C(=O)O`: the compound was called inactive in [10], in test [9] and in test [8]. In addition, in [2], the Potency is 35.6 µM (active). Moreover, the Potency entry in [3], in test [4], in [6] and in test [7] was “inactive” in each case.

As to `COc1ccc(CCC(C)=O)cc1`, the Potency result in test [1], in [2], in [3], in test [4] and in [6] was “inactive” in each case.

Take `c1ccc(Oc2ccccc2)cc1`: the Potency result in [1], in test [2], in test [3], in [4], in test [5] and in [6] was “inactive” each time.

For the compound `C[C@]12CC[C@@H]3c4ccc(O)cc4CC[C@H]3[C@@H]1C[C@@H](O)[C@@H]2O`, the Potency result in test [1], in test [2], in test [3], in test [4] and in test [6] was “inactive” throughout.

Consider `CC1(C)CC(N)CC(C)(CN)C1` (stereo unspecified), for which the Potency entry in [1], in test [2], in [3], in [4] and in test [6] was “inactive” in each case.

As for `Cc1ccc(C(C)C)c(O)c1`, the Potency entry in test [1], in [2], in test [3], in [4], in [6] and in test [7] was “inactive” throughout. Besides, the call in test [9] and in [8] was inactive.

As for `NC(=S)NNC(N)=S`, the Potency result in [1], in test [2], in test [3], in test [4] and in test [6] was “inactive” in each case.

On to `COC(=O)CCCC(=O)OC`, for which the Potency entry in test [1], in test [2], in test [3], in test [4] and in test [6] was “inactive” each time. In addition, the compound was called inactive in test [9].

On to `COc1ccccc1OCC(O)CO` (stereo unspecified), for which the Potency result in test [1], in test [2], in test [3], in test [4] and in [6] was “inactive” in each case.

For `CN(C)c1ccc(Cc2ccc(N(C)C)cc2)cc1`, the Potency entry in [1], in test [2], in test [3], in test [4], in test [6] and in [7] was “inactive” in each case. In test [8], the call was inactive.

Regarding `NCCN1CCNCC1`, the Potency entry in test [1], in test [2], in [3], in [4], in test [5] and in [6] was “inactive” each time.

Regarding `CC(C)CCCCCCCOC(=O)CCCCC(=O)OCCCCCCCC(C)C`, the Potency result in [1], in [2], in test [3], in test [4] and in test [6] was “inactive” in each case. In addition, the outcome in test [9] was inactive.

Regarding `OC1C(O)C(O)C(O)C(O)C1O` (stereo unspecified), the Potency result in [1], in [2], in test [3], in test [4] and in test [6] was “inactive” in each case.

`CC(C)(C)c1cc(Cc2cc(C(C)(C)C)c(O)c(C(C)(C)C)c2)cc(C(C)(C)C)c1O`: the Potency entry in [1], in test [2], in [3], in [4] and in [6] was “inactive” in each case. Besides, the outcome in test [9] was inactive.

Consider `CCCCCCC=O`, for which the Potency entry in test [1], in test [2], in [3], in [4] and in test [6] was “inactive” in each case.

Turning to `NCCNCCN`, the Potency result in [1], in test [2], in test [3], in [4], in test [5] and in test [6] was “inactive” throughout. The Potency result in [7] is “inactive”. For the same compound, the outcome in [9] and in [8] was inactive.

Consider `CC(CCO)CC(C)(C)C` (stereo unspecified), for which the Potency entry in test [1], in test [2], in [3], in test [4] and in test [6] was “inactive” in each case.

For the compound `C=C(C)C(=O)OCC(C)C`, the Potency result in test [1], in test [2], in [3], in [4] and in test [6] was “inactive” in each case.

Regarding `CCCCCCCCCCCCCCCC(=O)OC(C)C`, the Potency result in test [1], in test [2], in [3], in [4] and in test [6] was “inactive” in each case.

Take `O=C1C(c2[nH]c3ccccc3c2O)=Nc2ccccc21`: the Potency result in [1], in test [2], in [3], in [4], in test [6] and in test [7] was “inactive” each time. Besides, the result in test [9] and in [8] was inactive.
